In PubChem BioAssay (NCI) one finds growth inhibition data, which are given here for 21 compounds.

About 79,000 compounds went through this panel and 15% of them were active in at least one assay; those are over-represented in the sample as a whole. A number with no mark means an inactive call. The source made the active and inactive calls. Rule as the data show it: active = growth inhibition above about 70%; inactive = the rest.

Test [1] is described as follows: NCI Yeast Anticancer Drug Screen. Data for the rad50 strain (AID 155).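 Also: 0% = growth of vehicle-only cultures of the same strain.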 To be noted: S. cerevisiae rad50 strain growth inhibition; at 50.0 µM; stronger effect = higher value. Put shortly:
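Vehicle-treated cultures provide the reference for the growth inhibition reported for compound-exposed, repair-deficient yeast.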

Test [2] in a line: NCI Yeast Anticancer Drug Screen. Data for the mec2-1 strain (AID 157). As to conditions: S. cerevisiae mec2-1 strain, at 50.0 µM, stronger effect = higher value. Put shortly: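 Cells of the genetically defined mec2-1 yeast strain are incubated with test compound. Inhibition of growth is calculated against vehicle-treated controls.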
A short description of test [3]: NCI Yeast Anticancer Drug Screen. Data for the sgs1 mgt1 strain (AID 161).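 Also: 0% = growth of cultures given vehicle only.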 To be noted: S. cerevisiae sgs1 mgt1 strain, at 50.0 µM, stronger effect = higher value. Put shortly: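 Inhibition of yeast growth, normalised to vehicle-treated controls, is reported for a strain bearing genetic alterations in DNA damage repair.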
Test [4] in a line: NCI Yeast Anticancer Drug Screen. Data for the cln2 rad14 strain (AID 165).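 Also: 0% = growth equal to vehicle treated cultures.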 To be noted: S. cerevisiae cln2 rad14 strain, at 50.0 µM, stronger effect = higher value. Put shortly: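 The screen exposed genetically defined yeast (cln2 rad14) to test compounds and scored growth inhibition relative to vehicle-treated controls.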
A short description of test [5]: NCI Yeast Anticancer Drug Screen. Data for the bub3 strain (AID 167). As to conditions: S. cerevisiae bub3 mutant strain, at 50.0 µM, stronger effect = higher value. Put shortly:
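Mutant yeast screening strain plus compound; vehicle-treated cultures serve as the 0% inhibition reference.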

Test [6] in a line: NCI Yeast Anticancer Drug Screen. Data for the mlh1 rad18 strain (AID 175). As to conditions: S. cerevisiae mlh1 rad18 strain growth inhibition; at 50.0 µM; stronger effect = higher value. Summed up: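 Compound-treated yeast growth, normalised to vehicle controls. Strain bears defined DNA repair mutations.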

For `CCCCCCCCCCCCCCCCS(=O)(=O)c1ccc(S(=O)(=O)F)cc1NC(=O)C(F)(F)F`, the growth inhibition is -22.4% in test [1]; -9.9% in test [2]; -3.6% in test [3]; 24.1% in test [4]; 12.6% in test [5]; 8.2% in test [6].

Regarding `c1ccc(CC2NC(Cc3ccccc3)N3C(Cc4ccccc4)N23)cc1` (stereo unspecified), the growth inhibition is -2.65% in test [1]; 1.9% in test [2]; 0.9% in test [3]; -6.25% in test [4]; 9% in test [5]; 3.45% in test [6].

With `O=C1c2ccccc2OP(=O)(OCC(F)(F)F)OC1(C(F)(F)F)C(F)(F)F` (stereo unspecified), the growth inhibition in test [1] is -21.4%; in test [2] it was -54.7%; in test [3], -15.2%; in test [4] it was -65.5%; in test [5], -41.5%; in test [6], -22.8%.

In the case of `CN1CN(c2ccccc2)C2(CCN(CCC3Oc4ccccc4O3)CC2)C1=O`, the growth inhibition is -22.4% in test [1]; 6.45% in test [2]; -0.4% in test [3]; -1.2% in test [4]; -1.35% in test [5]; 3.35% in test [6].

With `CC(C)(C)c1cc2c(=O)o[s+]3oc(=O)c(c1)c23`, the growth inhibition was 10.2% in test [1]; -8.75% in test [2]; 6.75% in test [3]; 1.35% in test [4]; 6.15% in test [5]; 14.8% in test [6].

Regarding `CCOC(=O)C1=C(C)/C(=C\c2[nH]c(C)c(C(=O)OCC)c2C)N=C1C`, the growth inhibition in test [1] was 8.95%; in test [2], 13.7%; in test [3], 23%; in test [4], 8.95%; in test [5], 19.5%; in test [6], 19.9%.

For `COC(=O)C1(F)C(=O)NC(=O)NC1O` (stereo unspecified), the growth inhibition is -4.6% in test [1]; -2.75% in test [2]; 3.5% in test [3]; 14.7% in test [4]; 0.85% in test [5]; 2.25% in test [6].

With `O=[As](O)(O)CC(Br)CBr` (stereo unspecified), the growth inhibition in test [1] is 5.5%; in test [2] it was 12%; in test [3], 5.95%; in test [4], -7.3%; in test [5], 41.1%; in test [6], -3.4%.

Consider `O=C(CCCN1CCC2(CC1)C(=O)NCN2c1ccccc1)c1ccccc1`, for which the growth inhibition in test [1] was -17.6%; in test [2], -2.65%; in test [3], -0.85%; in test [4], -18.4%; in test [5] it was 2.35%; in test [6], -2.15%.

Take `CN=c1ssc(/N=C(\SC)N(C)C)[n+]1C`: the growth inhibition was -17.7% in test [1]; -10.1% in test [2]; -13.8% in test [3]; -65.7% in test [4]; -19.4% in test [5]; 3.05% in test [6].

As to `CNC(=O)c1[nH]cnc1/N=N/N(C)N`, the growth inhibition in test [1] is 85.2% (active); in test [2], 91.8% (active); in test [3] it was 90.5% (active); in test [4], 87.9% (active); in test [5] it was 89% (active); in test [6], 89.3% (active).

Turning to `Cc1ccc(-c2cc(C)n(C)[n+]2C)cc1`, the growth inhibition in test [1] is 8.05%; in test [2], 7.05%; in test [3], 8.7%; in test [4] it was -20.9%; in test [5], 9.6%; in test [6], -3.05%.

As for `NC(Cc1ccc(Cl)cc1)c1nn[nH]n1` (stereo unspecified), the growth inhibition in test [1] was -5.5%; in test [2] it was 1.25%; in test [3], -4.1%; in test [4], -22.4%; in test [5] it was 1.2%; in test [6], -7.7%.

Consider `O[As](O)O.S=C(S)c1ccccc1S`, for which the growth inhibition is 7.55% in test [1]; -13% in test [2]; 18.7% in test [3]; 28% in test [4]; 1.75% in test [5]; 24.9% in test [6].

`CC1=CC(=Nc2ccc(N(CCCl)CCCl)cc2)C=CC1=O`: the growth inhibition in test [1] was -6.1%; in test [2] it was 33.2%; in test [3] it was -28.4%; in test [4], 14.2%; in test [5] it was -7.9%; in test [6], 5.35%.

As to `c1ccc2sc(SNC3CCCCC3)nc2c1`, the growth inhibition in test [1] was -29.7%; in test [2] it was -65.1%; in test [3], -60.1%; in test [4], -128%; in test [5], 13.6%; in test [6] it was 2.4%.

For `CO/C(=N/N1CC1C(F)(F)F)c1ccncc1` (stereo unspecified), the growth inhibition was -34.8% in test [1]; 19.2% in test [2]; -51.9% in test [3]; 11.8% in test [4]; 1.65% in test [5]; 8% in test [6].

Consider `C=C(Br)C[N+]12CN3CN(CN(C3)C1)C2`, for which the growth inhibition was -2% in test [1]; -6.55% in test [2]; 2.15% in test [3]; -6.95% in test [4]; 2.7% in test [5]; -17.2% in test [6].

`CCC1CN1P1(=O)OCC(C)(N)CO1` (stereo unspecified): the growth inhibition is -9.45% in test [1]; 0.7% in test [2]; -7.35% in test [3]; 42.6% in test [4]; -29.1% in test [5]; -10.6% in test [6].

On to `C[CH2][Pb]([Br])([CH2]C)[CH2]C`, for which the growth inhibition in test [1] is -17.7%; in test [2], -1.4%; in test [3], -5.85%; in test [4], -14.1%; in test [5] it was -4.15%; in test [6], -1.45%.

`O=N[O-].O=N[O-].[Co].[NH-]CC[N-]CCO.[NH-]CC[N-]CCO`: the growth inhibition in test [1] was 37.6%; in test [2] it was -0.7%; in test [3], 17.1%; in test [4] it was 14.9%; in test [5] it was 5.7%; in test [6], 7.55%.
